Test results as given in ChEMBL document CHEMBL2218924, “A broad activity screen in support of a chemogenomic map for kinase signalling research and drug discovery” (Biochem J, 2013).

Key:
[1] = target: Serine/threonine-protein kinase MRCK beta (Homo sapiens) (UniProt Q9Y5S2); details: at 1 µM
[2] = target: Serine/threonine-protein kinase MRCK beta (Homo sapiens) (UniProt Q9Y5S2); details: at 10 µM
[3] = target: Ribosomal protein S6 kinase alpha-5 (Homo sapiens) (UniProt O75582); details: at 1 µM
[4] = target: Ribosomal protein S6 kinase alpha-5 (Homo sapiens) (UniProt O75582); details: at 10 µM
[5] = target: Ribosomal protein S6 kinase alpha-4 (Homo sapiens) (UniProt O75676); details: at 1 µM
[6] = target: Ribosomal protein S6 kinase alpha-4 (Homo sapiens) (UniProt O75676); details: at 10 µM
[7] = target: SRSF protein kinase 3 (Homo sapiens) (UniProt Q9UPE1); details: at 1 µM
[8] = target: SRSF protein kinase 3 (Homo sapiens) (UniProt Q9UPE1); details: at 10 µM
[9] = target: T1, Serine/threonine-protein kinase 4 (Homo sapiens) (UniProt Q13043); details: at 1 µM
T1 sequence (whole entry): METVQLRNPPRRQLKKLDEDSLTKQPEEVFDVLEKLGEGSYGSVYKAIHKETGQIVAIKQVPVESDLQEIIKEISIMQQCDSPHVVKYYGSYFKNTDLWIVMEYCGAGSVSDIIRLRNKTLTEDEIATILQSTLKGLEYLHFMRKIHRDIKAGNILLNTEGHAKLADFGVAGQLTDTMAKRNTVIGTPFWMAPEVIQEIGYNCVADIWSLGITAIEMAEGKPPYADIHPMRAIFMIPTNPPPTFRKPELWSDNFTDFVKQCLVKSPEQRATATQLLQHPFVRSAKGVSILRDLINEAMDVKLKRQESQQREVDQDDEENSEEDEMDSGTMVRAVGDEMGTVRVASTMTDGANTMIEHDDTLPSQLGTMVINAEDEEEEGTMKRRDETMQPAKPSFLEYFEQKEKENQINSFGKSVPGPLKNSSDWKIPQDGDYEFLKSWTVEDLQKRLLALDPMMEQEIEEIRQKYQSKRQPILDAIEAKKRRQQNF

[10] = target: T1, Serine/threonine-protein kinase 4 (Homo sapiens); details: at 10 µM
[11] = target: T2, Serine/threonine-protein kinase 3 (Homo sapiens) (UniProt Q13188); details: at 1 µM
T2 sequence (whole entry): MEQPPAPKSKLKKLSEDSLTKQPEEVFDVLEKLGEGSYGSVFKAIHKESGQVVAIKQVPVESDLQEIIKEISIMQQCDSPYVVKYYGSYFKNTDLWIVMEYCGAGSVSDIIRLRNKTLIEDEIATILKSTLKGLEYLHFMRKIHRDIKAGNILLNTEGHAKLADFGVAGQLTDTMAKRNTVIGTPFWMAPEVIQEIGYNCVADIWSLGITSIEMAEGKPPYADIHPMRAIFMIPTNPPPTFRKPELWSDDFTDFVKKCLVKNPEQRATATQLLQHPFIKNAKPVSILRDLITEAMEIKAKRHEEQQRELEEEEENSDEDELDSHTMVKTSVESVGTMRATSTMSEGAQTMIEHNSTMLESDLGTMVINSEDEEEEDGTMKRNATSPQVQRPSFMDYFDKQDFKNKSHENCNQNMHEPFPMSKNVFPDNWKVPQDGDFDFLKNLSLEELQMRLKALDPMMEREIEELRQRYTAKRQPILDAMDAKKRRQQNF

[12] = target: T2, Serine/threonine-protein kinase 3 (Homo sapiens); details: at 10 µM
[13] = target: Serine/threonine-protein kinase 24 (Homo sapiens) (UniProt Q9Y6E0); details: at 1 µM
[14] = target: Serine/threonine-protein kinase 24 (Homo sapiens) (UniProt Q9Y6E0); details: at 10 µM
[15] = target: T3, Tyrosine-protein kinase Mer (Homo sapiens) (UniProt Q12866); details: at 1 µM
T3 sequence (whole entry): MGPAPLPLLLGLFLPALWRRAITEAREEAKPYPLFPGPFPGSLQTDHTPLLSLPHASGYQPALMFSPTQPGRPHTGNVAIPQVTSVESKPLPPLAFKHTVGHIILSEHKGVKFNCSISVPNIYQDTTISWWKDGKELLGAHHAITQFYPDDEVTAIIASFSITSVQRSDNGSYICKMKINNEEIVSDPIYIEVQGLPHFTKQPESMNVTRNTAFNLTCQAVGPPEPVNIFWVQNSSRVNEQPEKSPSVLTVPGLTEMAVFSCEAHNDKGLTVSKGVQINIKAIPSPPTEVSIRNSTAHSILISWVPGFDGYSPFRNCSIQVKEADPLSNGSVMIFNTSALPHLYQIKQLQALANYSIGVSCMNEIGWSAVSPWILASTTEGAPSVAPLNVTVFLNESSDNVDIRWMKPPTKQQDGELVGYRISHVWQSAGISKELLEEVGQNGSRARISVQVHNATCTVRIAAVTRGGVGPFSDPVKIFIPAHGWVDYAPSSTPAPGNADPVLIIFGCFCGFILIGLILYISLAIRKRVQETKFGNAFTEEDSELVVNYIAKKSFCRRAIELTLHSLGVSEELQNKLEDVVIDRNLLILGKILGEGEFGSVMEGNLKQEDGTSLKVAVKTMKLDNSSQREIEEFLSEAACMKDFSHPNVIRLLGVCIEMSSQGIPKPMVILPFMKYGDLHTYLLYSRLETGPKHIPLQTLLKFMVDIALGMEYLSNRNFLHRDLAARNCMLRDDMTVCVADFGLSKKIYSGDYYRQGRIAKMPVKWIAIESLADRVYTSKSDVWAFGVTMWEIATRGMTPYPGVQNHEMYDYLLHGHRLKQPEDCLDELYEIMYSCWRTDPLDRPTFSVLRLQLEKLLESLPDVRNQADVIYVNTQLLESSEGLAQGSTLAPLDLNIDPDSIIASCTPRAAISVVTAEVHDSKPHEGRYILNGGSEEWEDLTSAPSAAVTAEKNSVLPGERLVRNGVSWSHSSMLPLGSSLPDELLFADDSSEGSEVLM

[16] = target: T3, Tyrosine-protein kinase Mer (Homo sapiens); details: at 10 µM
[17] = target: Hepatocyte growth factor receptor (Homo sapiens) (UniProt P08581); details: at 1 µM
[18] = target: Hepatocyte growth factor receptor (Homo sapiens) (UniProt P08581); details: at 10 µM
[19] = target: MAP kinase-interacting serine/threonine-protein kinase 2 (Homo sapiens) (UniProt Q9HBH9); details: at 1 µM
[20] = target: MAP kinase-interacting serine/threonine-protein kinase 2 (Homo sapiens) (UniProt Q9HBH9); details: at 10 µM

Serine/threonine-protein kinase MRCK beta (Homo sapiens), sequence (Q9Y5S2 whole entry): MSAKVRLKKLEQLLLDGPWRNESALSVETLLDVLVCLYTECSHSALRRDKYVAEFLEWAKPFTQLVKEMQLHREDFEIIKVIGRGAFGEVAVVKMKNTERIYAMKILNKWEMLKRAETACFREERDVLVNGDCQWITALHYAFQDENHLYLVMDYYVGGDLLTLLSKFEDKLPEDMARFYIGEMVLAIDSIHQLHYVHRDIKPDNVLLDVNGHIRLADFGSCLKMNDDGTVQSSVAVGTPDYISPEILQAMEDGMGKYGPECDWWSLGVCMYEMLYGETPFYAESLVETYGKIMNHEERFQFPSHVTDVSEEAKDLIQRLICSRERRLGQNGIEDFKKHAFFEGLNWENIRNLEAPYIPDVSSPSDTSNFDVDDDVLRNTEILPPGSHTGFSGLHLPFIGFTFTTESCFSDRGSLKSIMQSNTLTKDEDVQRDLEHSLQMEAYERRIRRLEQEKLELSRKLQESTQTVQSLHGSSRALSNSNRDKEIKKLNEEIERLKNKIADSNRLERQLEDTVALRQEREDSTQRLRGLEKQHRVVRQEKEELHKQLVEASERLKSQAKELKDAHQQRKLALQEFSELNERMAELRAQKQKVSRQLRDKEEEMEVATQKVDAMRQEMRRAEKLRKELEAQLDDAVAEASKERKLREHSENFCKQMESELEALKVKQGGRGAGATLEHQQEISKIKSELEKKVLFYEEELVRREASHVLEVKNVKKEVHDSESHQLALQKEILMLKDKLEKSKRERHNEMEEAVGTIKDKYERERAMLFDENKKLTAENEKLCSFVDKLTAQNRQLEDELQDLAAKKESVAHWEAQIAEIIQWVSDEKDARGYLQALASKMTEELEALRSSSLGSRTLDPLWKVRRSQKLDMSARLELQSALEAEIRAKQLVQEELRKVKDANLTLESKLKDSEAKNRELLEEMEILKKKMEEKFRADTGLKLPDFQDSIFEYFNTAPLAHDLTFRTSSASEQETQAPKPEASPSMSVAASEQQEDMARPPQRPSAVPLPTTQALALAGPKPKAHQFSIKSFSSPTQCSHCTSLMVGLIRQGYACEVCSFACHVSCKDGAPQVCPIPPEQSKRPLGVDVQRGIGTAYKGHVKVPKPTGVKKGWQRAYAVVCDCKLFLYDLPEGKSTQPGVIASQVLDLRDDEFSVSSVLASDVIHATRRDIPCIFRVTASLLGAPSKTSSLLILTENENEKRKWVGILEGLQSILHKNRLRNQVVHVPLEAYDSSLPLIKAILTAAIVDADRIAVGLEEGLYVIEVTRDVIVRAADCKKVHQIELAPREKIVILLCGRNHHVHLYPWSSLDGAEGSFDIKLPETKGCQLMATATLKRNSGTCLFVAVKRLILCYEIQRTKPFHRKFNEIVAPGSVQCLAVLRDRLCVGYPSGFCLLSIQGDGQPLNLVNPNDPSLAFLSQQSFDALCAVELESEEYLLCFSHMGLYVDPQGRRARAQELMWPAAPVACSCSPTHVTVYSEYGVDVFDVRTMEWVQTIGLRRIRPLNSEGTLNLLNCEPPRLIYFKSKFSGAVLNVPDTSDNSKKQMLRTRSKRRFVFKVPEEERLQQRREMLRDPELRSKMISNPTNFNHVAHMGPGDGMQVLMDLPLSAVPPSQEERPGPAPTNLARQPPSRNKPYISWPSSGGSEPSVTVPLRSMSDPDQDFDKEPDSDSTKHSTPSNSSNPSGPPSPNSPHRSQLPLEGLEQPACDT
Hepatocyte growth factor receptor (Homo sapiens), sequence (P08581 whole entry): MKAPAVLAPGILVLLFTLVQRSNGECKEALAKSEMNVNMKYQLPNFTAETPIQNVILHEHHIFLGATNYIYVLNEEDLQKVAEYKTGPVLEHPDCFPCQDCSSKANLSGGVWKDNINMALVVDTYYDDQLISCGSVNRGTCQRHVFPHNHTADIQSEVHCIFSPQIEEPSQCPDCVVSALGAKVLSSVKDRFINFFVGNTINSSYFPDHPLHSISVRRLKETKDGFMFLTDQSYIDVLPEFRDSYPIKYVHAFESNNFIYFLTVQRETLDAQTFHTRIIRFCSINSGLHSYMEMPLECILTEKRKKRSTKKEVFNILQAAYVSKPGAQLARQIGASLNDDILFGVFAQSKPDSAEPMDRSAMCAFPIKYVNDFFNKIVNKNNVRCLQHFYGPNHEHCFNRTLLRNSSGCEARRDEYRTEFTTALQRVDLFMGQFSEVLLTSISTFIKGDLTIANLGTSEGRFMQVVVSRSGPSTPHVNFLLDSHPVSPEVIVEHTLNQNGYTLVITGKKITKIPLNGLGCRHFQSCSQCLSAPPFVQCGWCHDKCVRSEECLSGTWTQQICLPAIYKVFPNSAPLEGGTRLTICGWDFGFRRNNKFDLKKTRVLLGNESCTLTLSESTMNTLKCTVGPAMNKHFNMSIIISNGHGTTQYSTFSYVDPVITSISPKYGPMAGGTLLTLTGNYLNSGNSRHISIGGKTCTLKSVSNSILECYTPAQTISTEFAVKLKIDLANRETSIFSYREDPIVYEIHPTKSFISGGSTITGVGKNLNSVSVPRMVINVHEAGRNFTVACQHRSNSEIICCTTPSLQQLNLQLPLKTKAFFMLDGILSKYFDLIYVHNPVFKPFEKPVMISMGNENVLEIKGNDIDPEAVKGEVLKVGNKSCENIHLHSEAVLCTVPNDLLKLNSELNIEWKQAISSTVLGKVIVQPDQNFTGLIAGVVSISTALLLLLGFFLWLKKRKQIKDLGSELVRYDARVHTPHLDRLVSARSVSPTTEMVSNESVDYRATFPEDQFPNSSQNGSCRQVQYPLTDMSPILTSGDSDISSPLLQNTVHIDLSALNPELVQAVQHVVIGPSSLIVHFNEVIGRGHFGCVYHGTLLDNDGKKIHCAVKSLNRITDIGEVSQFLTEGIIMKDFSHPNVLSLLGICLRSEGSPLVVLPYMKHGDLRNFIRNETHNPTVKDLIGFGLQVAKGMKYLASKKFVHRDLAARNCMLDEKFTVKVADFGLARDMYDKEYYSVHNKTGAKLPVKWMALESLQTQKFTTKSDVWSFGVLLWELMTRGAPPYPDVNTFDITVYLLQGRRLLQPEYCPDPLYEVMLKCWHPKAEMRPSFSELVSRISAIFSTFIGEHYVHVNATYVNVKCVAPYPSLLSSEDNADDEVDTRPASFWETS
SRSF protein kinase 3 (Homo sapiens), sequence (Q9UPE1 whole entry): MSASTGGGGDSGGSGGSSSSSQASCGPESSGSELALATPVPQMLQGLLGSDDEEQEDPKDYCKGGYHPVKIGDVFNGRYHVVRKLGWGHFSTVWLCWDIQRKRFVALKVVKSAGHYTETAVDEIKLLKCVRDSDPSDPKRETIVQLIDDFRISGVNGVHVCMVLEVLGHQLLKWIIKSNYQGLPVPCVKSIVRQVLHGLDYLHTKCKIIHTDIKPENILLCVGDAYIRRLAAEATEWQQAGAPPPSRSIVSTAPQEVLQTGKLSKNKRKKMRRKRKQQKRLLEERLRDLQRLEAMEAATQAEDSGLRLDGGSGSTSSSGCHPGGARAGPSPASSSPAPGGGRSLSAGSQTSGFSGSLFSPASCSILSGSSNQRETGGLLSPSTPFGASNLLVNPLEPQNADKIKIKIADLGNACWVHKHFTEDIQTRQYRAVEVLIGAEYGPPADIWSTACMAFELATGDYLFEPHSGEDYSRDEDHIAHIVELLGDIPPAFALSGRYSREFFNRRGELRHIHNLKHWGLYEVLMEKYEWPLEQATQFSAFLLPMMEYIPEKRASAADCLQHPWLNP
MAP kinase-interacting serine/threonine-protein kinase 2 (Homo sapiens), sequence (Q9HBH9 whole entry, looked up): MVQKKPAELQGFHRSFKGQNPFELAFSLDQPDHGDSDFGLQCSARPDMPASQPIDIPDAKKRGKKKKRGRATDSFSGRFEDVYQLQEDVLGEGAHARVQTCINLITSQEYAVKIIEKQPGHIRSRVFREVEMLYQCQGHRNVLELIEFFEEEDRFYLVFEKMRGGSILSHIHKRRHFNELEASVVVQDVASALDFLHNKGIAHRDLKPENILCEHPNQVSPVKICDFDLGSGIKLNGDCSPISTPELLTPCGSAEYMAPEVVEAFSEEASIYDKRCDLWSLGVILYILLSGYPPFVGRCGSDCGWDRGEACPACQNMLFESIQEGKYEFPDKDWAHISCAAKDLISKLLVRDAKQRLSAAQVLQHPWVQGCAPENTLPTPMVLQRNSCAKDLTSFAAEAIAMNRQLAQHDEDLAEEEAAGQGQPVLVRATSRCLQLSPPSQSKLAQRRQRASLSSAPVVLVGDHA
Ribosomal protein S6 kinase alpha-5 (Homo sapiens), sequence (O75582 whole entry, looked up): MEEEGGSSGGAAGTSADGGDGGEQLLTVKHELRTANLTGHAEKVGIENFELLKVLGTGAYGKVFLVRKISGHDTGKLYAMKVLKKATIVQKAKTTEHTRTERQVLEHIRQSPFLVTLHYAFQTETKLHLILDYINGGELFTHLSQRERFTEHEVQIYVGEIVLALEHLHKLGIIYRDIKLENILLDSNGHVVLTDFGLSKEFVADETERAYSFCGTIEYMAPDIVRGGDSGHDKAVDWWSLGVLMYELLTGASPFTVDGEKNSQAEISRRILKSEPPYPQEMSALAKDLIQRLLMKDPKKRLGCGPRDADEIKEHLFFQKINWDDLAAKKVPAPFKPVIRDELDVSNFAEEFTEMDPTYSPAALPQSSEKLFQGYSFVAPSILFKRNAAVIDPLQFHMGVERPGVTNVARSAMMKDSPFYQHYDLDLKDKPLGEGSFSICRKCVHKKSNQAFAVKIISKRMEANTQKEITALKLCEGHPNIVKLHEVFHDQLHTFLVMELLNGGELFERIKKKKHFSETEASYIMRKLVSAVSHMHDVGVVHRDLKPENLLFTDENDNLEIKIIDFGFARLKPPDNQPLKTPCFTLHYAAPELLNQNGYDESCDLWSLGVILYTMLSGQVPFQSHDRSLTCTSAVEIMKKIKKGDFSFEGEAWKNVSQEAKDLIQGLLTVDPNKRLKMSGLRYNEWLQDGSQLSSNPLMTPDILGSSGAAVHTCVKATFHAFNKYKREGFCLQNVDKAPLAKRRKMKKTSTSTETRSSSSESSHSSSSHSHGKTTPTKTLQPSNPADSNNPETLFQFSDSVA

## CC(C)c1nn(-c2c(Cl)cccc2Cl)c2nc(Cc3ccc(OCCO)cc3)[nH]c(=O)c12
[1]
  residual activity: 97%
[2]
  residual activity: 83%
[3]
  residual activity: 128%
[4]
  residual activity: 91%
[5]
  residual activity: 94%
[6]
  residual activity: 84%
[7]
  residual activity: 87%
[8]
  residual activity: 76%
[9]
  residual activity: 80%
[10]
  residual activity: 68%
[11]
  residual activity: 109%
[12]
  residual activity: 78%
[13]
  residual activity: 23%
[14]
  residual activity: 2%
[15]
  residual activity: 98%
[16]
  residual activity: 75%
[17]
  residual activity: 146%
[18]
  residual activity: 75%
[19]
  residual activity: 103%
[20]
  residual activity: 102%

## c1ccc(-c2cnc(Nc3ccc(OCCN4CCCC4)cc3)s2)cc1
[1]
  residual activity: 106%
[2]
  residual activity: 109%
[3]
  residual activity: 128%
[4]
  residual activity: 106%
[7]
  residual activity: 108%
[8]
  residual activity: 78%
[11]
  residual activity: 109%
[13]
  residual activity: 67%
[14]
  residual activity: 80%
[15]
  residual activity: 81%
[16]
  residual activity: 17%
[17]
  residual activity: 78%
[18]
  residual activity: 44%
[19]
  residual activity: 21%
[20]
  residual activity: 7%

## O=C1Nc2ccc(Cl)cc2/C1=C/c1cc(Cl)c(O)c(Cl)c1
[1]
  residual activity: 80%
[2]
  residual activity: 67%
[5]
  residual activity: 84%
[6]
  residual activity: 51%
[7]
  residual activity: 100%
[8]
  residual activity: 71%
[9]
  residual activity: 41%
[10]
  residual activity: 12%
[11]
  residual activity: 49%
[12]
  residual activity: 2%
[13]
  residual activity: 56%
[14]
  residual activity: 50%
[15]
  residual activity: 92%
[16]
  residual activity: 58%
[17]
  residual activity: 87%
[18]
  residual activity: 79%
[19]
  residual activity: 90%
[20]
  residual activity: 61%

## CC(C)(C)n1nc(Cc2cccc3ccccc23)c2c(N)ncnc21
[1]
  residual activity: 99%
[2]
  residual activity: 86%
[3]
  residual activity: 120%
[4]
  residual activity: 93%
[5]
  residual activity: 95%
[7]
  residual activity: 116%
[8]
  residual activity: 80%
[9]
  residual activity: 90%
[10]
  residual activity: 58%
[11]
  residual activity: 91%
[12]
  residual activity: 29%
[14]
  residual activity: 32%
[17]
  residual activity: 128%
[18]
  residual activity: 73%
[19]
  residual activity: 113%
[20]
  residual activity: 98%

## COc1ccc2c(c1)c(C1=C(c3c[nH]c4ccccc34)C(=O)NC1=O)cn2CCCN(C)C
[1]
  residual activity: 80%
[2]
  residual activity: 41%
[3]
  residual activity: 37%
[4]
  residual activity: 4%
[5]
  residual activity: 39%
[6]
  residual activity: 5%
[8]
  residual activity: 52%
[9]
  residual activity: 64%
[10]
  residual activity: 25%
[13]
  residual activity: 21%
[14]
  residual activity: 5%
[15]
  residual activity: 81%
[16]
  residual activity: 10%
[17]
  residual activity: 111%
[19]
  residual activity: 105%
[20]
  residual activity: 82%

## O=C(O)/C=C/c1cc(Br)c(Br)c(Br)c1Br
[1]
  residual activity: 106%
[2]
  residual activity: 90%
[4]
  residual activity: 102%
[5]
  residual activity: 102%
[6]
  residual activity: 64%
[7]
  residual activity: 124%
[8]
  residual activity: 100%
[9]
  residual activity: 97%
[10]
  residual activity: 97%
[13]
  residual activity: 105%
[14]
  residual activity: 85%
[15]
  residual activity: 104%
[16]
  residual activity: 94%
[17]
  residual activity: 93%
[18]
  residual activity: 84%
[19]
  residual activity: 74%

## O=C1NC(=O)c2c1c1c3ccccc3[nH]c1n1cncc21
[1]
  residual activity: 82%
[2]
  residual activity: 79%
[3]
  residual activity: 63%
[4]
  residual activity: 48%
[5]
  residual activity: 53%
[6]
  residual activity: 29%
[7]
  residual activity: 82%
[8]
  residual activity: 63%
[9]
  residual activity: 40%
[10]
  residual activity: 21%
[11]
  residual activity: 68%
[12]
  residual activity: 33%
[13]
  residual activity: 56%
[14]
  residual activity: 34%
[15]
  residual activity: 37%
[16]
  residual activity: 21%
[17]
  residual activity: 146%
[18]
  residual activity: 92%
[19]
  residual activity: 32%
[20]
  residual activity: 21%

## CCOC(=O)c1c(C)[nH]c(/C=C2\C(=O)Nc3ccccc32)c1C
[1]
  residual activity: 91%
[2]
  residual activity: 83%
[4]
  residual activity: 97%
[5]
  residual activity: 87%
[6]
  residual activity: 91%
[7]
  residual activity: 95%
[8]
  residual activity: 90%
[11]
  residual activity: 85%
[12]
  residual activity: 72%
[13]
  residual activity: 97%
[14]
  residual activity: 88%
[15]
  residual activity: 16%
[16]
  residual activity: 3%

## Nc1n[nH]c2nc3ccccc3nc12
[1]
  residual activity: 86%
[2]
  residual activity: 92%
[4]
  residual activity: 86%
[9]
  residual activity: 76%
[10]
  residual activity: 94%
[11]
  residual activity: 117%
[12]
  residual activity: 95%
[13]
  residual activity: 81%
[14]
  residual activity: 70%
[15]
  residual activity: 95%
[16]
  residual activity: 73%
[17]
  residual activity: 92%
[18]
  residual activity: 100%

## O=C(NC(NC(=S)Nc1ccc(F)c([N+](=O)[O-])c1)C(Cl)(Cl)Cl)C(c1ccccc1)c1ccccc1 (centres undefined)
[1]
  residual activity: 97%
[2]
  residual activity: 87%
[5]
  residual activity: 95%
[6]
  residual activity: 94%
[7]
  residual activity: 98%
[9]
  residual activity: 92%
[11]
  residual activity: 98%
[12]
  residual activity: 71%
[13]
  residual activity: 86%
[14]
  residual activity: 82%

## O=C(c1ccccc1)c1ccc(N2CCOCC2)cc1O
[1]
  residual activity: 91%
[2]
  residual activity: 82%
[4]
  residual activity: 86%
[5]
  residual activity: 88%
[6]
  residual activity: 100%
[7]
  residual activity: 113%
[9]
  residual activity: 111%
[10]
  residual activity: 116%
[12]
  residual activity: 95%
[13]
  residual activity: 86%
[14]
  residual activity: 68%
[16]
  residual activity: 85%
[17]
  residual activity: 86%
[18]
  residual activity: 66%
[20]
  residual activity: 80%

## CC(C)[C@H](CO)Nc1nc(Nc2cc(N)cc(Cl)c2)c2ncn(C(C)C)c2n1
[1]
  residual activity: 100%
[2]
  residual activity: 90%
[3]
  residual activity: 118%
[4]
  residual activity: 76%
[6]
  residual activity: 51%
[7]
  residual activity: 40%
[8]
  residual activity: 12%
[9]
  residual activity: 82%
[10]
  residual activity: 47%
[12]
  residual activity: 60%
[13]
  residual activity: 78%
[14]
  residual activity: 26%
[15]
  residual activity: 22%
[16]
  residual activity: 2%
[17]
  residual activity: 74%
[18]
  residual activity: 13%
[19]
  residual activity: 94%
[20]
  residual activity: 75%

## NC(=O)Nc1sc(-c2ccc(F)cc2)cc1C(N)=O
[1]
  residual activity: 80%
[2]
  residual activity: 50%
[5]
  residual activity: 85%
[6]
  residual activity: 46%
[7]
  residual activity: 96%
[8]
  residual activity: 67%
[9]
  residual activity: 28%
[10]
  residual activity: 10%
[13]
  residual activity: 38%
[14]
  residual activity: 6%
[15]
  residual activity: 54%
[16]
  residual activity: 9%
[19]
  residual activity: 72%
[20]
  residual activity: 24%
